Compound activity deposited in PubChem BioAssay by National Center for Advancing Translational Sciences (NCATS).
Only some compounds are listed: those with a hit (about 3.9% of all), similar ones and a draw of the others.
Caspase-1 inhib – caspase-1 (human) inhibition, allosteric or competitive. P29466. 75,000 tested, 0.03% active. Caspase-1 enzyme, Ac-WEHD-AFC fluorogenic rate. Potency, µM (highest dose often 57.5 µM), inactives show top-dose activity change, negative = inhibition, actives largely listed as inhibitors;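 also: plate controls were vehicle for no effect and no substrate for full effect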
Target sequence (P29466 120-297 limits assumed): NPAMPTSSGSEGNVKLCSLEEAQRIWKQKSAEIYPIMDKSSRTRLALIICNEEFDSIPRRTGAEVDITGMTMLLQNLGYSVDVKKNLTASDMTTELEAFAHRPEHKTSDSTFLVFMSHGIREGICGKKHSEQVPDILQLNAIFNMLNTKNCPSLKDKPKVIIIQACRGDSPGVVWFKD
Target sequence (P29466 317-404 limits assumed): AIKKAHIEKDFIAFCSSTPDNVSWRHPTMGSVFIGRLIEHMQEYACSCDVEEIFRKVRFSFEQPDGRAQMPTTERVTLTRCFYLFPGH
Casp7 inh – caspase-7 (human) inhibition, allosteric or competitive; recombinant caspase-7, Ac-DEVD-AFC fluorescence rate; Potency, µM (doses to about 57.5 µM), inactives show top-dose activity change, negative = inhibition, actives largely listed as inhibitors; 75,000 tested, 0.02% active; active = well fitted inhibition curve with a large enough effect in the main read-out, with a control signal flat, not every such curve was filed as active; inconclusive = small, poorly fitted or top-dose-only effect, or a change in a side signal; also: % of control where 0% means no effect
Target sequence (P55210 24-198 limits assumed): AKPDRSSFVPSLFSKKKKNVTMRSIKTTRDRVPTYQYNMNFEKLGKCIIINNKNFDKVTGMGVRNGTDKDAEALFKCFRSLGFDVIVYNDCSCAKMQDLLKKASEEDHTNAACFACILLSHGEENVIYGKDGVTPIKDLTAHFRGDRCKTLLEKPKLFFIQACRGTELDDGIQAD
Target sequence (P55210 207-303 limits assumed): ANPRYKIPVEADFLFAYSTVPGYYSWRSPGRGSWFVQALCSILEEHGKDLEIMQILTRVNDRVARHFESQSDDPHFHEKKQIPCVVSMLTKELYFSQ
ERK AVP block – vasopressin-driven ERK pathway inhibition; HEK293-V1b, vasopressin-stimulated pERK AlphaScreen; Potency, µM (top dose mostly 57.5 µM), without a hit: at the top dose activity, negative = inhibition, actives largely listed as inhibitors; 72,000 tested, 0.99% active; also: % is scaled to controls: 0 for no effect and ±100 for the full control effect; nearly all actives have a fitted effect of over 55% in size
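Overnight-seeded V1b-HEK293 cells in 1% FBS got compound, then vasopressin (25 nM final, 5 min, 37C), then lysis buffer. AlphaScreen detection of phospho-ERK; activity normalized to basal and full-stimulation controls.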
ALOX15 inhib – blocks human 15-lipoxygenase activity; P16050; purified 15hLO-1, xylenol orange hydroperoxide absorbance; Potency, µM (highest dose often 57.1 µM), for inactives: at the top dose activity change, negative = inhibition, actives largely listed as inhibitors; 74,000 tested, 1.4% active; AID 887; also: % is scaled to controls: 0 for no effect and ±100 for the full control effect; nearly all actives have a fitted effect of over 55% in size
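40 nM 15hLO-1 + cpd, 15 min RT; start w/ 50 uM AA (final), 6 min RT; stop/detect w/ 200 uM XO + 300 uM Fe(II) in 50 mM H2SO4, 30 min; A573/A405. Buffer 25 mM Hepes pH 7.5, 0.01% Triton X-100. No-enzyme wells as negative control.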
Tau filament bind – binders of human tau filaments; P10636; recombinant tau filaments, thioflavin S fluorescence, 15 h; filaments grown with octadecylsulfate alongside compound; Potency, µM (top dose mostly 57.1 µM), for the others: at the top dose activity change, negative = inhibition; 71,000 tested, 2% active; AID 596;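 also: % is scaled to controls: 0 for no effect and ±100 for the full control effect; actives lower thioflavin S fluorescence by blocking filaments or displacing dye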
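ThS-based fibril read: tau 1 uM final, inducer ODS 30 uM final, 37 C for 15 h, ex 450/em 510 nm.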
The depositor's hits bear a star; [ ] = dose if it differs, or a comment. Unless noted, calls follow the shape of the dose curve; as a rule, active = well fitted curve in the direction sought with a large enough effect; inconclusive = small, poorly fitted or top-dose-only effect, or another doubt; inactive = no such curve, though single readings can be large; an effect the other way counts as inactive or inconclusive. Potency is read from the fitted curve at half-maximal effect.

How did O=C(CN1C2=NCCN2c2ccccc21)C12CC3CC(CC(C3)C1)C2 do in these assays?
Caspase-1 inhib: -1.4%; Casp7 inh: -0.5%; ERK AVP block: -14.8%; ALOX15 inhib: -26.1%; Tau filament bind: 38.2%

How did O=C(CSc1nnc(-c2cccs2)n1CC1CCCO1)c1cc2ccccc2o1 (configuration not stated) do in these assays?
Caspase-1 inhib: -6.0%; Casp7 inh: -3.8%; ERK AVP block: -7.3%; ALOX15 inhib: -13.9%; Tau filament bind: 15.8µM*

What do the screens show for `CC(=O)[C@@H]1CC[C@@H]2[C@@H]3CC=C4C[C@H](OS(=O)(=O)O)CC[C@@]4(C)[C@H]3CC[C@]21C`?
Caspase-1 inhib: 1.2%; Casp7 inh: 3.4%; ERK AVP block: -8.0%; ALOX15 inhib: 6.1%; Tau filament bind: 4.8%

How did Cc1cccc(CNc2ncnc3ccc(-c4ccc(C(=O)N(C)C)cc4)cc23)c1 do in these assays?
Caspase-1 inhib: -4.3%; Casp7 inh: -7.2%; ERK AVP block: 20µM*; ALOX15 inhib: -6.2%; Tau filament bind: 18.5%

How did O=C(CNCC1CCCO1)Nc1ccc(N2CCCCCC2)cc1 (configuration not stated) do in these assays?
Caspase-1 inhib: -0.8%; Casp7 inh: 0.2%; ERK AVP block: inconclusive; ALOX15 inhib: -27.0%; Tau filament bind: 31.6µM*

What do the screens show for `CCCCCOC(=O)c1cc(=O)[nH]c2ccccc12`?
Caspase-1 inhib: 0.1%; Casp7 inh: -1.4%; ERK AVP block: 31.8%; ALOX15 inhib: -11.0%; Tau filament bind: 10µM*

How did CCOc1cc(-c2cc(-c3ccc(N)cc3)nc(N)c2C#N)ccc1O do in these assays?
Casp7 inh: inconclusive; ERK AVP block: inconclusive; ALOX15 inhib: 25.1µM*; Tau filament bind: 31.6µM*

How did COc1ccc(-c2cnc(N)nc2-c2ccc(OC)cc2O)cc1 do in these assays?
Caspase-1 inhib: -5.1%; Casp7 inh: -1.2%; ERK AVP block: inconclusive; ALOX15 inhib: -18.2%; Tau filament bind: inconclusive

How did CN1CCN(c2cc(-c3ccc(N(C)C)cc3)ncn2)CC1 do in these assays?
Caspase-1 inhib: -6.2%; Casp7 inh: -8.9%; ERK AVP block: -5.3%; ALOX15 inhib: -2.9%; Tau filament bind: -4.5%

What do the screens show for `O=C(O)c1cc(O)c2c(c1)[C@H]([C@H]1c3cc(C(=O)O)cc(O)c3C(=O)c3c(O[C@@H]4OC(CO)C(O)C(O)C4O)cccc31)c1cccc(O[C@@H]3OC(CO)C(O)C(O)C3O)c1C2=O` (some centres not stated)?
Caspase-1 inhib: 25.1µM*; Casp7 inh: 10µM*; ERK AVP block: inconclusive; ALOX15 inhib: 12.6µM*

What do the screens show for `CCCCCc1nnc(NC(=O)C2CCCO2)s1` (configuration not stated)?
Caspase-1 inhib: 0.2%; Casp7 inh: 0.3%; ERK AVP block: -5.8%; ALOX15 inhib: 0.2%; Tau filament bind: 7.8%

How did Cc1nn(-c2ccc(Cl)cc2)c2[nH]c(=O)c(CNCc3ccc4c(c3)OCO4)cc12 do in these assays?
Caspase-1 inhib: -2.1%; Casp7 inh: -0.7%; ERK AVP block: -24.0%; ALOX15 inhib: -8.6%; Tau filament bind: -19.7%

How did NNC(=O)[C@@H](O)[C@H](O)[C@H](O)CO do in these assays?
Caspase-1 inhib: -1.6%[11.5 µM]; Casp7 inh: -2.1%[11.5 µM]; ERK AVP block: -4.0%[11.5 µM]; ALOX15 inhib: 4.4%[11.4 µM]; Tau filament bind: -4.4%[11.4 µM]

Results for CCOC(=O)c1c(C)c(C(=O)Nc2ccc(N(C)C)cc2)c(C)n1CC ?
Caspase-1 inhib: -0.4%; Casp7 inh: -2.4%; ERK AVP block: inconclusive; ALOX15 inhib: -24.3%; Tau filament bind: 15.8µM*

What do the screens show for `C=CC1=C(C(=O)O)N2C(=O)C(NC(=O)/C(=N\O)c3csc(N)n3)C2SC1` (configuration not stated)?
Caspase-1 inhib: 1.5%; Casp7 inh: -3.8%; ERK AVP block: -1.5%; ALOX15 inhib: -2.2%

Results for COc1cc(N)c(Cl)cc1C(=O)N[C@H]1CCN(CCCOc2ccc(F)cc2)C[C@@H]1OC ?
Caspase-1 inhib: 0.3%; Casp7 inh: -0.4%; ERK AVP block: 31.6µM*; ALOX15 inhib: inconclusive; Tau filament bind: inconclusive

How did COc1ccccc1CNc1ncnc2ccc(-c3ccccc3C#N)cc12 do in these assays?
Caspase-1 inhib: -4.3%; Casp7 inh: -6.6%; ERK AVP block: 25.1µM*; ALOX15 inhib: -10.8%; Tau filament bind: inactive

Results for FC(F)(F)c1ccccc1Cl ?
Caspase-1 inhib: -2.1%; Casp7 inh: 1.8%; ERK AVP block: -1.7%; ALOX15 inhib: 1.9%; Tau filament bind: 6.1%

Results for C=C(C)COc1ccc(-c2nc(N)ncc2-c2ccc(OC)cc2)c(O)c1 ?
Caspase-1 inhib: -10.1%; Casp7 inh: -14.6%; ERK AVP block: -28.1%; ALOX15 inhib: -13.3%; Tau filament bind: 12.6µM*

Results for N#Cc1cn(-c2ccccc2)nc1-c1ccccc1 ?
Caspase-1 inhib: 0.0%; Casp7 inh: 0.0%; ERK AVP block: 3.0%; ALOX15 inhib: 6.6%; Tau filament bind: 69.3%

Results for CCOC(=O)C1CCCN(c2ncnc3c2oc2ccccc23)C1 (configuration not stated) ?
Caspase-1 inhib: -0.9%; Casp7 inh: 0.6%; ERK AVP block: 25.1µM*; ALOX15 inhib: -0.8%; Tau filament bind: 21.8%

Results for CSc1nc(N)c2ncn([C@@H]3O[C@@H](COP(=O)(O)OP(=O)(O)OP(=O)(O)O)[C@@H](O)[C@H]3O)c2n1 ?
Caspase-1 inhib: 0.6%; Casp7 inh: 0.7%; ERK AVP block: 25.5%; ALOX15 inhib: 11.6%; Tau filament bind: -0.3%

How did CCc1nc(Nc2ccc(N3CCN(C(C)=O)CC3)cc2)c2oc3ccccc3c2n1 do in these assays?
Caspase-1 inhib: -5.8%; Casp7 inh: -10.1%; ERK AVP block: 31.6µM*; ALOX15 inhib: -23.8%; Tau filament bind: 20µM*

How did N#Cc1nc(N2CCCCC2)nc(N2CCOCC2)n1 do in these assays?
Caspase-1 inhib: -1.1%; Casp7 inh: -0.7%; ERK AVP block: inconclusive; ALOX15 inhib: 8.0%; Tau filament bind: 2.51µM*

What do the screens show for `CC(C)(c1cc(Br)c(O)c(Br)c1)c1cc(Br)c(O)c(Br)c1`?
Caspase-1 inhib: inconclusive; Casp7 inh: -10.3%; ERK AVP block: 3.6%; ALOX15 inhib: 2.51µM*; Tau filament bind: inconclusive

How did CCOC(=O)CCN1CCN(C(=O)c2ccc(-n3c(=O)c(=O)[nH]c4ccccc43)cc2)CC1 do in these assays?
Caspase-1 inhib: -2.4%; Casp7 inh: -1.2%; ALOX15 inhib: 12.6µM*

How did c1cc2c(cc1-c1cnc3n1CCC3)OCCO2 do in these assays?
Caspase-1 inhib: 3.2%; Casp7 inh: -1.8%; ERK AVP block: 15.8µM*; ALOX15 inhib: 25.0%; Tau filament bind: -0.7%

What do the screens show for `C=CCn1c2ccccc2c2nnc(SCCCn3c(=O)[nH]c4ccccc43)nc21`?
Caspase-1 inhib: -3.1%; Casp7 inh: -5.2%; ERK AVP block: 12.6µM*; ALOX15 inhib: 15.8µM*; Tau filament bind: 3.16µM*

How did CC(NS(C)(=O)=O)C(c1cccs1)N1CCN(c2ccccc2)CC1 (configuration not stated) do in these assays?
Caspase-1 inhib: 6.3%; Casp7 inh: -1.2%; ERK AVP block: 0.5%; ALOX15 inhib: 5.2%; Tau filament bind: -3.4%

Results for CN(C)c1nc(-c2cccc(NS(C)(=O)=O)c2)nc2ccccc12 ?
Caspase-1 inhib: -5.4%; Casp7 inh: -4.7%; ERK AVP block: -11.9%; ALOX15 inhib: -2.0%; Tau filament bind: 1.3%
